# Test results as given in PMC7862700, “An all-to-all approach to the identification of sequence-specific readers for epigenetic DNA modifications on cytosine”.
# Columns and labels:
# Test in all cases: DAPPL (digital affinity profiling via proximity ligation, sequencing); 10 mM Tris-HCl pH 7.5, 50 mM NaCl, 1 mM DTT, 4% glycerol, room temperature, 30 min; GST-TFs on glutathione beads, 16-mer random dsDNA library, 0.1% formaldehyde crosslink after washing; high values mean tight binding
# Settings in all cases: protein: recombinant; tags: N-terminal GST; dsDNA, one strand shown
# [1] = target: T1, FLI1 (Homo sapiens, UniProt Q01543 1-452)
# T1 sequence: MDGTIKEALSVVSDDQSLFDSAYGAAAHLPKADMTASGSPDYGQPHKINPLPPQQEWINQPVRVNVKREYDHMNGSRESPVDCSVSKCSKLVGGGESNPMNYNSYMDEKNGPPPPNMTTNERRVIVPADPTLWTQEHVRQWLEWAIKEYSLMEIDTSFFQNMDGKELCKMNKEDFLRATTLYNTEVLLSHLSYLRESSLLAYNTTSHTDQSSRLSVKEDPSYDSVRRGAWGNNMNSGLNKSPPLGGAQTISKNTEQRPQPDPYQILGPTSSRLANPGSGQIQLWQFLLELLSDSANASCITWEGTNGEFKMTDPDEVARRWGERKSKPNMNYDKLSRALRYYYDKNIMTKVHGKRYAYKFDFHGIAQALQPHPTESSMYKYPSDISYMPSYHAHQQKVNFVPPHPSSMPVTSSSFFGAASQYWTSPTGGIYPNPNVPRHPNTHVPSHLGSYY
# In short: (§1)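 Sequencing on an Illumina NextSeq500 followed washing, crosslinking with 0.1% formaldehyde, proximity ligation (BsaI/T4 ligase, 1 h, 37 °C) and PCR amplification of pools that had been incubated for 30 min at room temperature with 200 nmole of a random double-stranded 16-mer DNA library in Tris/NaCl/DTT/glycerol buffer. Each pool held DNA-barcoded human transcription factors, expressed in yeast as GST fusions and captured on glutathione beads, plus a tag-only sample. Binding signal is a hexamer's read frequency for a factor divided by its frequency in the tag-only sample.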
# [2] = target: T2, ELK1 (Homo sapiens, UniProt P19419 1-428)
# T2 sequence: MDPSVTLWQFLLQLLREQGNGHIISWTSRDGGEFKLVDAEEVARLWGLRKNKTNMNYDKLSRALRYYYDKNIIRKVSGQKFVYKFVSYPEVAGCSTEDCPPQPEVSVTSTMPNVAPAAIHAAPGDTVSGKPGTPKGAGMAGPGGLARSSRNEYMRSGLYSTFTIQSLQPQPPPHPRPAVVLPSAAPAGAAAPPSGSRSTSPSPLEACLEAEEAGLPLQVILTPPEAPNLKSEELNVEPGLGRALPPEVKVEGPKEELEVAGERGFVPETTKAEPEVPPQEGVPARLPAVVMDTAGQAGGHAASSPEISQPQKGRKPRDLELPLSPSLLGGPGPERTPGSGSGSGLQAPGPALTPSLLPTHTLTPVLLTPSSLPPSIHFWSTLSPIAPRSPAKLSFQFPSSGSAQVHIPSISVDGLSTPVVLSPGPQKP
# In short: as §1
# [3] = target: T3, GABPA (Homo sapiens, UniProt Q06546 1-454)
# T3 sequence: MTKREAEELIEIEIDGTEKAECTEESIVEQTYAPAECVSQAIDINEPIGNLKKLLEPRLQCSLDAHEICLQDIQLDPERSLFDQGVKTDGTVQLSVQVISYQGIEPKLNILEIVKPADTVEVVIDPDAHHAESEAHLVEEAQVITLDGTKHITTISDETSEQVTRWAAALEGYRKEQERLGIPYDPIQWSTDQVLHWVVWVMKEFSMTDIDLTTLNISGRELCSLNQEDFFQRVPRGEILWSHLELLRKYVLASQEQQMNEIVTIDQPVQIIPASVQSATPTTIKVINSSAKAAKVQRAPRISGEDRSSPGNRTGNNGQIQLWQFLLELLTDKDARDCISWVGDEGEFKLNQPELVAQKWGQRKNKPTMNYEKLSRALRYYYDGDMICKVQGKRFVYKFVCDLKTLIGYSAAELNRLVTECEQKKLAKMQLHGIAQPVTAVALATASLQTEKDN
# In short: as §1
# [4] = target: T4, ERG (Homo sapiens, UniProt P11308 1-479)
# T4 sequence: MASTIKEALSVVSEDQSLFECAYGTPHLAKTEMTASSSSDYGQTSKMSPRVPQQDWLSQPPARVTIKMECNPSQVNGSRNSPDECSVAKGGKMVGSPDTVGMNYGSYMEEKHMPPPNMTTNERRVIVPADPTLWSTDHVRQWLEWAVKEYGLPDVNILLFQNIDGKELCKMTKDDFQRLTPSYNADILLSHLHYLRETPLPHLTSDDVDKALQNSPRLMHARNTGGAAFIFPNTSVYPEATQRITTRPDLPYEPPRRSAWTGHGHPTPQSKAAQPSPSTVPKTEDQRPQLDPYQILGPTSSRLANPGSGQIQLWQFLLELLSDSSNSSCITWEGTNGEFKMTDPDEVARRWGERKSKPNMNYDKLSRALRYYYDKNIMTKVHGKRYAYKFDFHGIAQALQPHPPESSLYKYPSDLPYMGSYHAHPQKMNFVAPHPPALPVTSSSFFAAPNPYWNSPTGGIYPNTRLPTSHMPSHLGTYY
# In short: as §1
# [5] = target: ELF1 (Homo sapiens, UniProt P32519 1-619)
# In short: as §1
# [6] = target: T5, EHF (Homo sapiens, UniProt Q9NZC4 1-300)
# T5 sequence: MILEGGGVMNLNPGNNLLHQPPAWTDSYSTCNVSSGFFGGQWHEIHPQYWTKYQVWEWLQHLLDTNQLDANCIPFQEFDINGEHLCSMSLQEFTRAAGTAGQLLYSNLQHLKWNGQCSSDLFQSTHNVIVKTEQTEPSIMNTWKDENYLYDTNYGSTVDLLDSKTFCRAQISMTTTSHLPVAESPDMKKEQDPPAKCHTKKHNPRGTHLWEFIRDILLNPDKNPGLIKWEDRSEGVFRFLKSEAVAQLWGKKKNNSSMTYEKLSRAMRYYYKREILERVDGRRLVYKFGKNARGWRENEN
# In short: as §1
# [7] = target: SPI1 (Homo sapiens, UniProt P17947 1-270)
# In short: as §1
# [8] = target: SPIB (Homo sapiens, UniProt Q01892 1-262)
# In short: as §1
# [9] = target: T6, ELK3 (Homo sapiens, UniProt P41970 1-407)
# T6 sequence: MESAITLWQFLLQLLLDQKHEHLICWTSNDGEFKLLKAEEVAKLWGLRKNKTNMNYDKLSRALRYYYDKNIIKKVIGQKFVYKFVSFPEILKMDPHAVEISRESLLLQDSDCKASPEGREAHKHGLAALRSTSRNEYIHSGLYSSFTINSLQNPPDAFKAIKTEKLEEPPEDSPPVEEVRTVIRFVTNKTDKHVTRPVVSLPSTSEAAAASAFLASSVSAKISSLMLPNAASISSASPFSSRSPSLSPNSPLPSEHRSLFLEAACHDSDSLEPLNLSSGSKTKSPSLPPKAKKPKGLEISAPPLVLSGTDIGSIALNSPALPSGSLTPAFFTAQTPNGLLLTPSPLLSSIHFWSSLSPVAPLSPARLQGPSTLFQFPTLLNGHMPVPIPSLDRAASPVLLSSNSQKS
# In short: as §1
# ELF1, sequence (P32519 whole entry): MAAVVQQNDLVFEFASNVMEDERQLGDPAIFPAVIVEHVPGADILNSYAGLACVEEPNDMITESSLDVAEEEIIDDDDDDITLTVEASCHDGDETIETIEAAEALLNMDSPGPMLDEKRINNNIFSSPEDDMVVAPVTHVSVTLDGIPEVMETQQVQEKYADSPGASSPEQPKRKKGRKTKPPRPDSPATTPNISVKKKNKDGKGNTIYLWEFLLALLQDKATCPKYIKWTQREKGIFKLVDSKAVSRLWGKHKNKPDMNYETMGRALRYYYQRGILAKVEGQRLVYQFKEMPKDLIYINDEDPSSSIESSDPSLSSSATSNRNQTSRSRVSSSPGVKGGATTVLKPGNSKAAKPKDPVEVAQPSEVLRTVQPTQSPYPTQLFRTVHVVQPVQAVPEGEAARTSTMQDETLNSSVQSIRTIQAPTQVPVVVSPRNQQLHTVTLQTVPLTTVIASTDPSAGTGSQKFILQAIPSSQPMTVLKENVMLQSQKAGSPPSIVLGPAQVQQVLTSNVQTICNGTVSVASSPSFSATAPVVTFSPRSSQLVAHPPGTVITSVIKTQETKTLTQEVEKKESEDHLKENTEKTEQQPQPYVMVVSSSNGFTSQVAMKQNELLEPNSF
# SPIB, sequence (Q01892 whole entry): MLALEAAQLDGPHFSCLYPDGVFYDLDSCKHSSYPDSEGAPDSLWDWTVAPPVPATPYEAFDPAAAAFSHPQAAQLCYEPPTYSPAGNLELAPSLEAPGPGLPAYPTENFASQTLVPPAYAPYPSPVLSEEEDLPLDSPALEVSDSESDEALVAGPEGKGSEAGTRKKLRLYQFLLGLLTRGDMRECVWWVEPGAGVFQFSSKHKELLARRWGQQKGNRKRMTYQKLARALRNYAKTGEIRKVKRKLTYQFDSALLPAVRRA
sequence,measurement,setting,value
TTGGTA,binding signal,[1],"1.23 fold enrichment (6-mer frequency, TF over GST control)"
same,binding signal,[2],"1.3 fold enrichment (6-mer frequency, TF over GST control)"
same,binding signal,[3],"1.22 fold enrichment (6-mer frequency, TF over GST control)"
same,binding signal,[4],"1.13 fold enrichment (6-mer frequency, TF over GST control)"
same,binding signal,[5],"1.19 fold enrichment (6-mer frequency, TF over GST control)"
same,binding signal,[6],"1.21 fold enrichment (6-mer frequency, TF over GST control)"
same,binding signal,[7],"1.23 fold enrichment (6-mer frequency, TF over GST control)"
same,binding signal,[8],"1.33 fold enrichment (6-mer frequency, TF over GST control)"
same,binding signal,[9],"1.2 fold enrichment (6-mer frequency, TF over GST control)"
TCCTGT,binding signal,[1],"1.8 fold enrichment (6-mer frequency, TF over GST control)"
same,binding signal,[2],"1.72 fold enrichment (6-mer frequency, TF over GST control)"
same,binding signal,[3],"1.69 fold enrichment (6-mer frequency, TF over GST control)"
same,binding signal,[4],"1.94 fold enrichment (6-mer frequency, TF over GST control)"
same,binding signal,[5],"1.71 fold enrichment (6-mer frequency, TF over GST control)"
same,binding signal,[6],"1.67 fold enrichment (6-mer frequency, TF over GST control)"
same,binding signal,[7],"1.99 fold enrichment (6-mer frequency, TF over GST control)"
same,binding signal,[8],"1.88 fold enrichment (6-mer frequency, TF over GST control)"
same,binding signal,[9],"1.88 fold enrichment (6-mer frequency, TF over GST control)"
CTACTG,binding signal,[1],"1.31 fold enrichment (6-mer frequency, TF over GST control)"
same,binding signal,[2],"1.28 fold enrichment (6-mer frequency, TF over GST control)"
same,binding signal,[3],"1.35 fold enrichment (6-mer frequency, TF over GST control)"
same,binding signal,[4],"1.22 fold enrichment (6-mer frequency, TF over GST control)"
same,binding signal,[5],"1.34 fold enrichment (6-mer frequency, TF over GST control)"
same,binding signal,[6],"1.33 fold enrichment (6-mer frequency, TF over GST control)"
same,binding signal,[7],"1.23 fold enrichment (6-mer frequency, TF over GST control)"
same,binding signal,[8],"1.05 fold enrichment (6-mer frequency, TF over GST control)"
same,binding signal,[9],"1.09 fold enrichment (6-mer frequency, TF over GST control)"
AGCTCC,binding signal,[1],"1.38 fold enrichment (6-mer frequency, TF over GST control)"
same,binding signal,[2],"1.23 fold enrichment (6-mer frequency, TF over GST control)"
same,binding signal,[3],"1.32 fold enrichment (6-mer frequency, TF over GST control)"
same,binding signal,[4],"1.2 fold enrichment (6-mer frequency, TF over GST control)"
same,binding signal,[5],"1.28 fold enrichment (6-mer frequency, TF over GST control)"
same,binding signal,[6],"1.31 fold enrichment (6-mer frequency, TF over GST control)"
same,binding signal,[7],"1.25 fold enrichment (6-mer frequency, TF over GST control)"
same,binding signal,[8],"1.21 fold enrichment (6-mer frequency, TF over GST control)"
same,binding signal,[9],"1.17 fold enrichment (6-mer frequency, TF over GST control)"
TCCGTA,binding signal,[1],"1.57 fold enrichment (6-mer frequency, TF over GST control)"
same,binding signal,[2],"1.63 fold enrichment (6-mer frequency, TF over GST control)"
same,binding signal,[3],"1.59 fold enrichment (6-mer frequency, TF over GST control)"
same,binding signal,[4],"1.52 fold enrichment (6-mer frequency, TF over GST control)"
same,binding signal,[5],"1.59 fold enrichment (6-mer frequency, TF over GST control)"
same,binding signal,[6],"1.6 fold enrichment (6-mer frequency, TF over GST control)"
same,binding signal,[7],"1.69 fold enrichment (6-mer frequency, TF over GST control)"
same,binding signal,[8],"1.58 fold enrichment (6-mer frequency, TF over GST control)"
same,binding signal,[9],"1.62 fold enrichment (6-mer frequency, TF over GST control)"
CTTTTG,binding signal,[1],"1.42 fold enrichment (6-mer frequency, TF over GST control)"
same,binding signal,[2],"1.35 fold enrichment (6-mer frequency, TF over GST control)"
same,binding signal,[3],"1.41 fold enrichment (6-mer frequency, TF over GST control)"
same,binding signal,[4],"1.25 fold enrichment (6-mer frequency, TF over GST control)"
same,binding signal,[5],"1.34 fold enrichment (6-mer frequency, TF over GST control)"
same,binding signal,[6],"1.32 fold enrichment (6-mer frequency, TF over GST control)"
same,binding signal,[7],"1.6 fold enrichment (6-mer frequency, TF over GST control)"
same,binding signal,[8],"1.42 fold enrichment (6-mer frequency, TF over GST control)"
same,binding signal,[9],"1.23 fold enrichment (6-mer frequency, TF over GST control)"
CCCCAT,binding signal,[1],"1.37 fold enrichment (6-mer frequency, TF over GST control)"
same,binding signal,[2],"1.24 fold enrichment (6-mer frequency, TF over GST control)"
same,binding signal,[3],"1.26 fold enrichment (6-mer frequency, TF over GST control)"
same,binding signal,[4],"1.34 fold enrichment (6-mer frequency, TF over GST control)"
same,binding signal,[5],"1.31 fold enrichment (6-mer frequency, TF over GST control)"
same,binding signal,[6],"1.27 fold enrichment (6-mer frequency, TF over GST control)"
same,binding signal,[7],"1.46 fold enrichment (6-mer frequency, TF over GST control)"
same,binding signal,[8],"1.18 fold enrichment (6-mer frequency, TF over GST control)"
same,binding signal,[9],"1.2 fold enrichment (6-mer frequency, TF over GST control)"
